# Test results: publication PMC4336329 (PLoS ONE, 2015)
# Out of some 310,000 compounds screened, about 14,000 (4.5%) showed an effect of 50% or more. The effect is printed as a negative number. Shown is part of a subset that was picked to be rich in strong results.
# Target: human ether-à-go-go-related gene (hERG) potassium channel (human, UniProt Q12809)
# Test: primary screen, population patch clamp on CHO cells stably expressing hERG; higher = less effect of the substance
# 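Further: peak tail current of the secondary pulse compared with the same well before compound.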
# Chain of human ether-à-go-go-related gene (hERG) potassium channel (Q12809 whole entry, looked up): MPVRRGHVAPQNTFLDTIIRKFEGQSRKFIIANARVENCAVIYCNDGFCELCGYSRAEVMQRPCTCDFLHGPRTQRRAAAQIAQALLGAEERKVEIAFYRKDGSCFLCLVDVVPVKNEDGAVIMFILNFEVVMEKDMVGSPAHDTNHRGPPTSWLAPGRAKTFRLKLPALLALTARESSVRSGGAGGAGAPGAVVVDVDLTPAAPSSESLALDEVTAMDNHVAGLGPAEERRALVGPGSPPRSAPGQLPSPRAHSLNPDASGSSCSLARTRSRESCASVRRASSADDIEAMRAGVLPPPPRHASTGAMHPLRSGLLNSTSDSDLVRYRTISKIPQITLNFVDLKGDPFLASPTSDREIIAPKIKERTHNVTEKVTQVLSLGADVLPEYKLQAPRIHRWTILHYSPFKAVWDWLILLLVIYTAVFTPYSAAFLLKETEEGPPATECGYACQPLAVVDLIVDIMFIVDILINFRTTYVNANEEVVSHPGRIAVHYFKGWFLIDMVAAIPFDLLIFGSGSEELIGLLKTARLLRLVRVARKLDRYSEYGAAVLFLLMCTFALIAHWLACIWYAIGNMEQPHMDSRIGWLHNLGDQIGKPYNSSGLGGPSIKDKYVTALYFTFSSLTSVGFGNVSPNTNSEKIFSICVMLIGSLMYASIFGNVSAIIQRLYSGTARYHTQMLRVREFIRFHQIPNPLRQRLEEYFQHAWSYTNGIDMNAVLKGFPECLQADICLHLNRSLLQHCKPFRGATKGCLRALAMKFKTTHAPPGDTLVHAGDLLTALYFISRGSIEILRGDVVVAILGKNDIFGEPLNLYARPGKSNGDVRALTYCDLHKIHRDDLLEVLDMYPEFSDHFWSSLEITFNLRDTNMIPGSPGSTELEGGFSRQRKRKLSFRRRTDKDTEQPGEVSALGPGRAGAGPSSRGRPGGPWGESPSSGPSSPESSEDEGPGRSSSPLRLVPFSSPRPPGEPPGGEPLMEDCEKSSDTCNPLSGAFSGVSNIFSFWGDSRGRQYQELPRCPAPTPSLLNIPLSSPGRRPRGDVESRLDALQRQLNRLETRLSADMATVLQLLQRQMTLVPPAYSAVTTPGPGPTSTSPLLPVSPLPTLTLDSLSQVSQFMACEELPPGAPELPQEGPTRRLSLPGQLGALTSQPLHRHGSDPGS
row,SMILES,"hERG current change (%, negative = inhibition) at 10uM [%]"
1,CC(=O)NCCc1nc2ccccc2n1Cc1ccccc1,1.05
2,CCn1cc(CNC(=O)c2cc(-c3ccccc3OC)nc3ccccc23)c(C)n1,-19.5
3,Cc1ccc2c(c1)C1CN(C)CCC1N2C(=O)COc1ccc(N(C)S(=O)(=O)c2cccs2)cc1 (centres unmarked),-52.9
4,Cc1ccc(C(c2cc(Cl)c3cccnc3c2O)N2CCN(C)CC2)cc1 (centres unmarked),-9.97
5,Cc1ccc(N(C)C(=O)C2CCCN2S(=O)(=O)c2ccc3c(c2)n(C)c(=O)c(=O)n3C)cc1 (centres unmarked),-2.28
6,CC(C)C(=O)NCCc1nc(-c2ccccc2Cl)no1,16.1
7,COc1ccc(CN2CCCC(C(=O)Nc3cccc(-n4cccn4)c3)C2)cc1 (centres unmarked),-58.9
8,O=C(Nc1ccc(OC(F)F)cc1)Nc1cccc(C(F)(F)F)c1,6.56
9,Cc1ccc(-n2nnnc2SCC(=O)NCCC2=CCCCC2)c(C)c1,-13.1
10,CC(=O)NCc1ccc(C(=O)CCl)s1,-7.15
11,CC1=NS(=O)(=O)c2cc(Cl)ccc2N1,-2.63
12,COC(=O)c1ccccc1NC(=O)C12CC3CC(C1)CC(n1cnc(Cl)n1)(C3)C2,-38.5
13,Cc1ccc2[nH]c(=O)c(CN(CC3COCCO3)C(=O)Nc3ccccc3C)cc2c1 (centres unmarked),3.87
14,Cc1cccc(NC(=O)NCC(c2ccc(F)cc2)N2CCN(C)CC2)c1 (centres unmarked),-42.6
15,CC(C)Cn1c(N)c(C(=O)COC(=O)c2cnc(Cl)c(Cl)c2)c(=O)n(C)c1=O,-71.1
16,N#Cc1ccc(Sc2ccccn2)c([N+](=O)[O-])c1,-61.5
17,CC(C(=O)Nc1ccc(Br)cc1C(=O)c1ccccc1)N1CCOCC1 (centres unmarked),-58.6
18,O=C(NC1CCS(=O)(=O)C1)/C(=C\c1ccco1)NC(=O)c1ccccc1 (centres unmarked),1.36
19,CO/N=C/NC(=O)NOCc1ccc(Cl)cc1Cl,-11.5
20,N#Cc1ccccc1CSc1nc(N2CCCCC2)nc(N2CCCCC2)n1,5.79
21,O=C(CCC(=O)n1ncc2ccccc21)NCc1ccc(F)cc1,-18.1
22,CCN(CC)S(=O)(=O)c1ccc(C)c(NC(=O)COC(=O)CNC(=O)c2ccc(C(C)(C)C)cc2)c1,7.12
23,C=CCNC(=O)CN(CCc1ccccc1)S(=O)(=O)c1ccccc1,-17.6
24,O=C(NNS(=O)(=O)c1ccccc1[N+](=O)[O-])c1cc2ccccc2cc1O,-10.9
25,CCc1cc2c(=O)nc3n(c2s1)Cc1ccccc1/C3=C(/O)c1ccc(F)cc1,-3.7
26,COc1ccc(/C=C/C(=O)Nc2ccccc2C(=O)O)cc1,7.91
27,CCOC(=O)c1c(NC(C)=O)sc2c(O)cccc12,2.36

row,SMILES,"hERG current change (%, negative = inhibition) at 10uM [%]"
1,CC1(c2ccc(OC(F)F)cc2)NC(=O)N(CC(=O)Nc2cccc(F)c2)C1=O (centres unmarked),2.79
2,COc1ccc(S(=O)(=O)N2CCC(C(=O)N3CCN(C)CC3)CC2)cc1OC,17.3
3,COc1cc(CNC2CCCC2)c(Br)cc1OCc1ccccc1.Cl,-72.1
4,Cl.c1ccc2c(N3CCNCC3)nsc2c1,-5.8
5,COc1ccc(/C=C2\CCCCC2=O)cc1,-6.19
6,COCCNC(=O)CCc1c(C)nc2c(c(C)nn2-c2ccc(C)c(C)c2)c1C,-3.85
7,COc1ccc2cc(-c3[nH]ncc3CNCCn3nc(C)cc3C)ccc2c1,-63.2
8,CCOc1ccccc1N1CC(C(=O)N2CCOCC2)CC1=O (centres unmarked),13.9
9,Cc1cc(NC(=O)CSc2[nH]c(=O)cc(C(F)(F)F)c2C#N)no1,-2.45
10,Cc1nc2c(c(C)nn2-c2ccccc2)c(C)c1CCC(=O)Nc1ccc(CN2CCCC2)cc1,-61
11,CC(=O)Oc1ccc(N2C(=O)CCC2=O)cc1,16
12,COc1cc(NC(=O)CCCN2C(=O)NC(C)(C)C2=O)cc(OC)c1,12.2
13,COc1cccc(CN(C)C(=O)c2cccnc2SC)c1OC,9.74
14,CCOC(=O)N1CCC(NC(=O)c2cccn3c(=O)c4cc(Br)ccc4nc23)CC1,3.69
15,Clc1cccc(NCc2nnc(SCc3ccccc3)o2)c1,3.21
16,O=c1nc(SCc2cccc(C(F)(F)F)c2)nc2ccccn12,-37
17,CCOCCCNC(=O)c1ccc(NC(=O)C2=CSCCO2)cc1,15.4
18,CN(C)CCCNC(=S)Nc1ccc(Br)cc1,-11.6
19,COc1cccc(CNCCNC(=O)c2nonc2N)c1.Cl,9.27
20,O=C(NCc1ccco1)C1CC(=O)N(c2ccc(Cl)cc2)C1 (centres unmarked),-6.16
21,COc1ccc(C(=O)N/C(=C/c2cccs2)C(=O)NN)cc1OC,13.7
22,CCc1ccc(OCC(=O)N/N=C/c2cc([N+](=O)[O-])ccc2N2CCOCC2)cc1,-14.6
23,COC(=O)c1c(N)n(Cc2ccc(OC)cc2)c2nc3ccccc3nc12,-34.1
24,Cl.c1ccc(N2CCN(c3nc(NCc4ccco4)c4ccccc4n3)CC2)cc1,-73.6
25,O=C(CSc1nnc(COc2ccccc2)n1-c1ccccc1)c1ccccc1,11.2
26,O=C(c1ccc([N+](=O)[O-])cc1)N1CCC(Cc2ccccc2)CC1,-73.4
